From PubChem BioAssay
The full list was thinned out, with hits kept by preference.
KDM5B inh = KDM5B demethylase inhibition | Q9UGL1 | KDM5B demethylase, FDH-coupled NADH fluorescence (FDH is formaldehyde dehydrogenase) | Potency, µM (series often up to 57.7 µM), hits mostly inhibitors | 220,000 tested, 2.6% active; active = well fitted inhibition curve with a large enough effect; note: 0% is about no effect; nearly all actives have a fitted effect of over 70% in size
Target sequence (Q9UGL1 whole entry, looked up): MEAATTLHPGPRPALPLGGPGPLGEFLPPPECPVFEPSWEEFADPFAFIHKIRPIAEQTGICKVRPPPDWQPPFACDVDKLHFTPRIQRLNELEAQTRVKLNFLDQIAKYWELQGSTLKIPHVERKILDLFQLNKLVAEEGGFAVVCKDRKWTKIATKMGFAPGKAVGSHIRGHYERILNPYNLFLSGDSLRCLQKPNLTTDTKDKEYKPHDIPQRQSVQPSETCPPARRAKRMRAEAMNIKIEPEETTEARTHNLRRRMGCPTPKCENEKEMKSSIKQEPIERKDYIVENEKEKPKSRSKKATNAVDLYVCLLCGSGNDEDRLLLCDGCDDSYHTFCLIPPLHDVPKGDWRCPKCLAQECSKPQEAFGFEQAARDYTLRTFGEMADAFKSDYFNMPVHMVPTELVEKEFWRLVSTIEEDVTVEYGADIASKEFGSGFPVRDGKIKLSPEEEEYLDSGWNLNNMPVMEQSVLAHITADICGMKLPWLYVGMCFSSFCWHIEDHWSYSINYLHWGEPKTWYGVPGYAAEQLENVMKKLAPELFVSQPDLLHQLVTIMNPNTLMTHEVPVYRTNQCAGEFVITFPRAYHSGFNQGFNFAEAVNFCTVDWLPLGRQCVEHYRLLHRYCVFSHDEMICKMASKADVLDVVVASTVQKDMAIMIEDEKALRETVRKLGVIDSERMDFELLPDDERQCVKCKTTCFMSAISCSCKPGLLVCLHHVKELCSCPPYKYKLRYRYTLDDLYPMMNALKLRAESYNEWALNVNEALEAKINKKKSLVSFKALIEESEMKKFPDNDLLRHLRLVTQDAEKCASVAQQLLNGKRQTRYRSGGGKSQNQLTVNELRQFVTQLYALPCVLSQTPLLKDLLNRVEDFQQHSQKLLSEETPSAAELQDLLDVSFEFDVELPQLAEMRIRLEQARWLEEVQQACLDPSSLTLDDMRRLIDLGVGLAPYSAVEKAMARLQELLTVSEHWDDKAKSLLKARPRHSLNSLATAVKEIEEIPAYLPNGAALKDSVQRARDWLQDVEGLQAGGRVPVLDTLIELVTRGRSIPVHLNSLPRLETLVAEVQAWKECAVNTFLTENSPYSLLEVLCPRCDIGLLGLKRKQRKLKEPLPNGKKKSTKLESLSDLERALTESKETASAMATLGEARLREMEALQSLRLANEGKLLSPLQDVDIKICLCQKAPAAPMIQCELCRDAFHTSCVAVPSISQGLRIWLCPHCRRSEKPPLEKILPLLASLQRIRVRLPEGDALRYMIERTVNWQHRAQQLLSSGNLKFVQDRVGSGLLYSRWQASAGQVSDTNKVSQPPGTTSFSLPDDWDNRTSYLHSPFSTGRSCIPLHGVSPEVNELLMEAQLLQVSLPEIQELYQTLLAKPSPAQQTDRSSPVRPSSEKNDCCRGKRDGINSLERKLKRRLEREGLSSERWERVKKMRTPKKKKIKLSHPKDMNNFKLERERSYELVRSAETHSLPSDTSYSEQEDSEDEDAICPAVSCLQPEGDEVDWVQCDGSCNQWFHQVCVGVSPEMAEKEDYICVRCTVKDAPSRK
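Inhibition is measured as reduced NADH fluorescence generation from FDH coupling to formaldehyde release. Truncated KDM5BΔAP at 200 nM final acts on H3K4me3 peptide (12.5 µM in substrate mix) in pH 7.5 HEPES buffer with Tween-20, 30 min, room temperature.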
An asterisk follows results filed as active; i = inactive; [ ] = another dose, or the depositor's remark. Potency is the fitted concentration of half-maximal effect.

SMILES	KDM5B inh
O=C(Cc1ccc(F)cc1)NCCn1ccn2nc(-c3ccc(F)cc3)cc2c1=O	i
CC1=C[C@@H](CNS(=O)(=O)c2ccc(C#N)cc2)[C@H](C(C)C)C[C@H]1CC(=O)N1CCOCC1	i
CCN(CC)S(=O)(=O)c1ccc2c(c1)nc(SCC(=O)Nc1ccc(OC)cc1)n2CC	i
c1ccc(CCc2nc3nccc(-c4ccco4)n3n2)cc1	25µM*
Cc1ccc(/C=N/NC(=O)C2C(C=C(Cl)Cl)C2(C)C)cc1 (stereo not given)	i
O=C(Cn1nc2n(c1=O)CCCC2)Nc1ccc2c(c1)OCO2	i
COc1ccc(C(=O)N[C@H]2CO[C@H]3[C@@H]2OC[C@@H]3Nc2nccc(C(C)(C)C)n2)cc1	i
Cc1ccc(CC(=O)Nc2ccc(N(C)C)cc2)cc1	i
CN(C)c1ncc2c(n1)C(C)(C(=O)Nc1cccc(F)c1)CCC2 (stereo not given)	32µM*
CC(=O)Nc1ccc(-c2c(-c3cccc(C)c3)nn(-c3ccc(F)cc3)c2OC(C)=O)cc1	25µM*
Fc1ccccc1-c1noc(-c2nc(C3CC3)no2)n1	i
CCOc1ccccc1C(=O)NC(C)c1ccc(-n2ccnc2)cc1 (stereo not given)	i
COc1ccc(OCc2nnc(SCC(=O)N3CCc4ccccc4C3)n2C)cc1	i
O=C(O)C(c1c[nH]c2cc(Cl)ccc12)N1CCN(CCOc2ccc(Cl)cc2)CC1 (stereo not given)	i
O=C(c1ccc(F)cc1)N1CCC(c2nc3ccccc3s2)CC1	i[11.5 µM]
CN(C)CCNC(=O)c1ccc2c(=O)n3c(nc2c1)CCCCC3	i
Cc1ccc(C)c(C(=O)NCc2nnc3cc(-c4nc(C(C)C)no4)ccn23)c1	14µM*
COc1ccc(CN2CCCCC23Cc2ccccc2CNC3=O)c(OC)n1 (stereo not given)	i
CCOC(=O)c1ccc(NC(=O)N2Cc3[nH]cnc3C[C@H]2c2nc(-c3ccncc3)no2)cc1	i
COC(=O)CNC(=O)N1CCc2c(nc3cc(-c4ccccc4Cl)[nH]n3c2=O)C1	22µM*
Cn1c(=O)[nH]c(=O)c2c1nc(N1CCC(C(N)=O)CC1)n2Cc1ccccc1Cl	i
CCn1ccc(C(=O)NCC2Cn3cccc3C(=O)N2CC(C)C)n1 (stereo not given)	i
N#Cc1ccc(Cn2c(=O)c3c(ncn3C3CCCC3)n(Cc3ccccc3)c2=O)cc1	i
NC(=O)c1cccc(-c2cc(-c3ccncc3)c3cncn3c2)c1	i
NC(=O)CO[C@@H]1CO[C@H]2[C@@H]1OC[C@@H]2NC(=O)NCc1ccccc1	i
SMILES	KDM5B inh
O=C(NCc1ccc(F)cc1)c1ccc(-c2csc(C3CC3)n2)cc1	i
COc1ccc(CN2CCC3(C2)C(=NC2CCCCC2)NC(=O)N3c2cccnc2)cc1 (stereo not given)	i
Cn1cncc1CNC(=O)c1cc(-c2ccc(F)cc2)cc2ncn(C)c12	28µM*
CCOCCCNC(=O)c1ccc(C)c(C)c1	i
Cc1cc(NC(=O)Cn2ccn3nc(-c4ccccc4)c(CO)c3c2=O)n[nH]1	i
COCc1nc2nc(-c3ccccc3)c(-c3ccc(N4CCN(C)CC4)nc3)cc2n1C	35µM*
Cc1ccc(C(=O)NC[C@H]2O[C@@H](CC(=O)N3CCN(c4ccccn4)CC3)[C@H](O)[C@@H]2O)cc1	i
COc1cccc(/C=C(\C#N)C(=O)Nc2ccccc2C(F)(F)F)c1OC	i
COCCN1C(=O)c2ccccc2C(C(=O)NCCc2ccccc2)C12CCCC2 (stereo not given)	i
O=C(CSc1nc2ccccc2c(=O)n1CCCN1CCOCC1)c1ccccc1	i
Cc1ccc(NC(=O)CSc2nnc(C)n2C)c(Cl)c1	i
COc1ccc(-c2nnc([C@H]3CCN(S(=O)(=O)Cc4ccccc4)C3)o2)cc1	i
CCc1cccc(C)c1Nc1nc(N)c(C(=O)c2ccc(OC)cc2)s1	i
CN1CCN(C(=O)Nc2cccc(-c3ccccc3)c2)CC1	i
CC(C)CCn1c(SCCO)nc2c1c(=O)[nH]c(=O)n2C	i
COc1ccc(C(=O)N2CCc3nc(-c4ccccc4)nc(-c4ccc(OC)cc4)c3C2)cc1	i
CCc1cccc(NC(=O)Cn2c(N(C)Cc3ccccc3)nc(C)cc2=O)c1	25µM*
COc1ccc(-c2noc([C@@H]3CCCN3C(=O)Cc3ccccc3)n2)cc1OC	i
COCCCNC(=S)NNC(=O)c1cc(C2CC2)nc2ccccc12	i
O=C(NC1CCN(c2cc(-c3ccc(F)cc3)[nH]n2)CC1)c1ccc(F)c(Cl)c1	i
N#C/C(=C\c1cccc(OCCOc2ccccc2)c1)c1nc2ccccc2[nH]1	i
CCCCN(C(=O)CN1CCN(c2ccccc2)CC1)c1c(N)n(CC(C)C)c(=O)[nH]c1=O	i
CN1CCCC1CNC(=O)Cc1cn(C)c2ccccc12 (stereo not given)	i
COc1ccc2nc3n(c2c1)[C@@H](CNC(=O)C1CCOCC1)COC3	40µM*
COc1ccc(-c2noc(-c3nc(Cc4cccc(F)c4)no3)n2)cc1OC	25µM*
SMILES	KDM5B inh
COc1ccc(CCc2nc3nccc(-c4ccccn4)n3n2)cc1OC	i
CN(C)C(=O)C1CCc2nnc(-c3ccc(Cl)nc3)n21 (stereo not given)	i
CC(C)CCN1CCCCCCNC(=O)[C@@H]2CCC[C@@H]21	10µM*
CC(=O)c1ccc(NC(=O)O[C@@H]2CO[C@H]3[C@@H]2OC[C@@H]3NC(=O)COc2ccccc2)cc1	i
CCN1CCN(c2c([N+](=O)[O-])cnc3ccc(Br)cc23)CC1	i
O=C(Nc1ncc2c(n1)CC(c1cccs1)CC2=O)c1ccc(F)cc1 (stereo not given)	i
COc1ccc(CN2CCNC(=O)C2CC(=O)NC2CCOCC2)c(F)c1 (stereo not given)	i
O=C(CSc1nc2ccccc2o1)Nc1cccc(Cl)c1	i
Cc1ccccc1CN1Cc2nc(-c3ccc4c(c3)OCO4)ccc2OCC1=O	35µM*
Cc1cc(C)n(Cc2ccc(C(=O)NN)o2)n1	i
CN(C)c1ccc(C(=O)N[C@H]2CO[C@H]3[C@@H]2OC[C@@H]3n2nnnc2Oc2cccc(N(C)C)c2)cc1	i
O=C1CC(c2noc(-c3ccoc3)n2)CN1C1CCCCC1 (stereo not given)	i
CCc1nn2c(=O)cc(CNc3cc4c(cc3Cl)OCCCO4)nc2s1	i
COc1ccc(C)cc1C(=O)NCCc1c[nH]c2ccccc12	i
CC(C)CCn1cnc2c1c(=O)n(CC(=O)Nc1cc(F)ccc1F)c(=O)n2Cc1ccccc1	i
CCn1cc(S(=O)(=O)Nc2cc(F)ccc2F)cn1	i
COc1ccc(Nc2nc(N)c(C(=O)c3cc(C)ccc3C)s2)cc1Cl	i
COc1nc2nc(CC3CC3)n(C)c2cc1-c1ccnc(C)c1	40µM*
O=C(Nc1ccc(Br)c(Cl)c1)c1ccc(-c2ccccc2)cc1	i
CCOC(=O)C1(Cc2ccc(Cl)cc2)CCN(C(=O)c2cc(C)oc2C)CC1	32µM*
Cc1ccc(C(=O)N2CCC(Oc3ncccc3C(=O)N3CCCCC3)C2)cc1C (stereo not given)	28µM*
O=C(NCCCn1ccnc1)c1ccc(-c2ccccc2)cc1	i
COc1ccc(-c2coc3cc(OC(=O)c4ccco4)ccc3c2=O)cc1	i
CNC(=O)CN1c2ccc(Br)cc2-c2ccccc2S1(=O)=O	i
